Reference: PubChem BioAssay AID1159580 (chemical genetic matrix, 2015)
Where “and” joins values, the source holds several entries; their conditions need not be identical. Identical values can stand only once. Hit rate of the full screen: of about 5,500 compounds, about 2,000 (36%) were called active. Roughly 18% stayed inconclusive and do not appear here. Rule as the data show it: active = normalized growth mostly below about 0.91 (no sharp cut-off); inconclusive = no clear call, values can overlap the other calls; inactive = mostly above about 0.92. Some of the results follow.

Experiment: chemical genetic growth profiling, strain panel (AID 1159580);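 also: tested at 20 µM; growth read once vehicle control cultures reached saturation at 30 °C; 1 = growth at the plate median or of vehicle wells; lower values mean less growth of the strain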
Settings: S. cerevisiae deletion strains, growth OD

Measured: normalized growth

CCCN(CCC)S(=O)(=O)c1ccc(C(=O)O)cc1
inactive: locus YAL013W, strain DEP1, hits give low values 0.992 | locus YAL021C, strain ccr4, hits give low values 0.998 | locus YAL026C, strain drs2, hits give low values 0.999 | locus YAL030W, strain snc1, hits give low values 0.992 | locus YBL061C, strain skt5, hits give low values 0.991 | locus YBR009C, strain hhf1, hits give low values 0.997 | locus YBR021W, strain FUR4, hits give low values 0.945 | locus YBR023C, strain chs3, hits give low values 0.994 | locus YBR171W, strain sec66, hits give low values 0.968 | locus YBR229C, strain ROT2, hits give low values 1 | locus YBR231C, strain swc5, hits give low values 0.955 | locus YBR279W, strain paf1, hits give low values 0.996 | locus YCL011C, strain gbp2, hits give low values 1 | locus YCL016C, strain dcc1, hits give low values 1 | locus YCL029C, strain bik1, hits give low values 1.02 | locus YCL069W, strain vba3, hits give low values 0.981 | locus YCR088W, strain abp1, hits give low values 0.993 | locus YDL005C, strain med2, hits give low values 0.987 | locus YDL035C, strain GPR1, hits give low values 0.998 | locus YDL040C, strain nat1, hits give low values 0.99 | locus YDL074C, strain BRE1, hits give low values 0.998 | locus YDL101C, strain DUN1, hits give low values 1.01 | locus YDL134C, strain PPH21, hits give low values 1 | locus YDL185W, strain tfp1, hits give low values 1.01 | locus YDL192W, strain arf1, hits give low values 1.01 | locus YDR001C, strain nth1, hits give low values 0.987 | locus YDR069C, strain doa4, hits give low values 0.987 | locus YDR101C, strain arx1, hits give low values 1 | locus YDR137W, strain rgp1, hits give low values 1.01 | locus YDR150W, strain NUM1, hits give low values 0.998 | locus YDR159W, strain sac3, hits give low values 1 | locus YDR162C, strain NBP2, hits give low values 0.999 | locus YDR195W, strain ref2 0.933 | locus YDR297W, strain sur2, hits give low values 0.998 | locus YDR318W, strain mcm21, hits give low values 1.02 | locus YDR334W, strain swr1, hits give low values 0.997 | locus YDR335W, strain msn5, hits give low values 0.992 | locus YDR388W, hits give low values 1.01 | locus YDR392W, strain spt3, hits give low values 1.01 | locus YDR502C, strain sam2, hits give low values 1.02 | locus YEL003W, strain gim4, hits give low values 0.99 | locus YEL037C, strain rad23, hits give low values 0.993 | locus YEL061C, strain CIN8 (second series), hits give low values 0.982 | locus YEL061C, strain CIN8, hits give low values 1 | locus YER015W, strain faa2, hits give low values 0.999 | locus YER016W, strain bim1, hits give low values 0.994 | locus YER110C, hits give low values 1.01 | locus YER111C, strain swi4, hits give low values 0.979 | locus YER155C, strain BEM2 (second series), hits give low values 0.978 | locus YER155C, strain BEM2, hits give low values 1.01 | locus YER167W, strain BCK2, hits give low values 1 | locus YFR010W, strain ubp6, hits give low values 0.983 | locus YGL078C, strain dbp3, hits give low values 1.01 | locus YGL086W, strain mad1, hits give low values 1 | locus YGL167C, strain pmr1, hits give low values 0.991 | locus YGL173C, strain kem1, hits give low values 0.976 | locus YGL227W, strain vid30, hits give low values 0.988 | locus YGL240W, strain doc1, hits give low values 0.976 | locus YGL248W, strain PDE1, hits give low values 1 | locus YGL253W, strain hxk2, hits give low values 1 | locus YGR078C, strain PAC10, hits give low values 0.967 | locus YGR135W, strain pre9, hits give low values 1.03 | locus YGR229C, strain SMI1, hits give low values 0.982 | locus YGR252W, strain gcn5, hits give low values 1 | locus YHR013C, strain ard1, hits give low values 0.986 | locus YHR027C, strain rpn1, hits give low values 0.999 | locus YHR030C, strain SLT2, hits give low values 1 and 1.02 | locus YHR079C, strain IRE1 (second series), hits give low values 1.01 | locus YHR079C, strain IRE1, hits give low values 1.01 | locus YHR094C, strain hxt1, hits give low values 1.01 | locus YHR129C, strain ARP1, hits give low values 1.01 | locus YHR142W, strain chs7, hits give low values 1 | locus YHR200W, strain rpn10, hits give low values 1.01 | locus YIL066C, strain RNR3, hits give low values 0.996 | locus YIL073C, strain SPO22, hits give low values 1.08 | locus YIL125W, strain kgd1, hits give low values 1.01 | locus YIR030C, strain dcg1, hits give low values 1 | locus YJL092W, strain hpr5, hits give low values 0.981 | locus YJL095W, strain BCK1 (second series), hits give low values 0.995 | locus YJL095W, strain BCK1, hits give low values 1.02 | locus YJL115W, strain asf1, hits give low values 0.989 | locus YJL129C, strain trk1, hits give low values 0.99 | locus YJL134W, strain LCB3, hits give low values 0.997 | locus YJL154C, strain vps35, hits give low values 0.99 | locus YJL164C, strain tpk1, hits give low values 1.01 | locus YJL166W, strain qcr8, hits give low values 0.966 | locus YJL168C, strain set2, hits give low values 1 | locus YJL187C, strain SWE1 (second series), hits give low values 1.01 | locus YJL187C, strain SWE1, hits give low values 0.991 | locus YJR043C, strain POL32, hits give low values 1 | locus YJR066W, strain TOR1, hits give low values 0.965
